According to PubChem BioAssay AID1159580 (chemical genetic matrix, 2015):
In all, about 5,500 compounds went through this assay and about 2,000 (36%) were called active. Inconclusive results (about 18%) are left out. Rule as the data show it: active = normalized growth mostly below about 0.91 (no sharp cut-off); inconclusive = no clear call, values can overlap the other calls; inactive = mostly above about 0.92. The list shows a part of the results.

Test: chemical genetic growth profiling, strain panel (AID 1159580);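 also: tested at 20 µM; growth read once vehicle control cultures reached saturation at 30 °C; 1 = growth at the plate median or of vehicle wells; lower values mean less growth of the strain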
Conditions: growth OD

Measured: normalized growth

CC(=O)CCCCn1c(=O)c2c(ncn2C)n(C)c1=O
inactive: S. cerevisiae deletion strains, locus YJR066W, strain TOR1, stronger effect = lower value 0.958 | S. cerevisiae deletion strains, locus YJR075W, strain HOC1, stronger effect = lower value 1.01 | S. cerevisiae deletion strains, locus YKL009W, strain mrt4, stronger effect = lower value 0.994 | S. cerevisiae deletion strains, locus YKL068W, stronger effect = lower value 0.997 | S. cerevisiae deletion strains, locus YKL085W, strain MDH1 (second series), stronger effect = lower value 1 | S. cerevisiae deletion strains, locus YKL085W, strain MDH1, stronger effect = lower value 1 | S. cerevisiae deletion strains, locus YKL160W, strain elf1, stronger effect = lower value 1.02 | S. cerevisiae deletion strains, locus YKL190W, strain CNB1, stronger effect = lower value 1.02 | S. cerevisiae deletion strains, locus YKR001C, strain vps1, stronger effect = lower value 1.02 | S. cerevisiae deletion strains, locus YKR026C, strain gcn3, stronger effect = lower value 1.01 | S. cerevisiae deletion strains, locus YKR091W, strain srl3, stronger effect = lower value 1.01 | S. cerevisiae deletion strains, locus YLL001W, strain dnm1, stronger effect = lower value 1.01 | S. cerevisiae deletion strains, locus YLL026W, stronger effect = lower value 1.01 | S. cerevisiae deletion strains, locus YLL041C, strain sdh2, stronger effect = lower value 1.01 | S. cerevisiae deletion strains, locus YLR027C, strain aat2, stronger effect = lower value 1 | S. cerevisiae deletion strains, locus YLR039C, strain RIC1, stronger effect = lower value 1.03 | S. cerevisiae deletion strains, locus YLR058C, strain SHM2, stronger effect = lower value 1.02 | S. cerevisiae deletion strains, locus YLR102C, strain apc9, stronger effect = lower value 0.997 | S. cerevisiae deletion strains, locus YLR113W, strain HOG1, stronger effect = lower value 1 | S. cerevisiae deletion strains, locus YLR221C, strain rsa3, stronger effect = lower value 1.02 | S. cerevisiae deletion strains, locus YLR258W, strain gsy2, stronger effect = lower value 1.01 | S. cerevisiae deletion strains, locus YLR262C, strain YPT6 (second series), stronger effect = lower value 1.01 | S. cerevisiae deletion strains, locus YLR262C, strain YPT6, stronger effect = lower value 1.09 | S. cerevisiae deletion strains, locus YLR268W, strain sec22, stronger effect = lower value 1.01 | S. cerevisiae deletion strains, locus YLR320W, strain mms22, stronger effect = lower value 1.03 | S. cerevisiae deletion strains, locus YLR330W, strain CHS5, stronger effect = lower value 1.01 | S. cerevisiae deletion strains, locus YLR342W, strain FKS1 (second series), stronger effect = lower value 0.979 | S. cerevisiae deletion strains, locus YLR342W, strain FKS1, stronger effect = lower value 1.01 | S. cerevisiae deletion strains, locus YLR357W, strain rsc2, stronger effect = lower value 1.07 | S. cerevisiae deletion strains, locus YLR370C, strain arc18, stronger effect = lower value 1.02 | S. cerevisiae deletion strains, locus YLR371W, strain rom2, stronger effect = lower value 0.993 | S. cerevisiae deletion strains, locus YLR384C, strain iki3, stronger effect = lower value 1.02 | S. cerevisiae deletion strains, locus YLR418C, strain cdc73, stronger effect = lower value 0.982 | S. cerevisiae deletion strains, locus YML016C, strain PPZ1, stronger effect = lower value 1.02 | S. cerevisiae deletion strains, locus YML032C, strain rad52, stronger effect = lower value 0.997 | S. cerevisiae deletion strains, locus YML120C, strain ndi1, stronger effect = lower value 1.02 | S. cerevisiae deletion strains, locus YML124C, strain tub3, stronger effect = lower value 0.996 | S. cerevisiae deletion strains, locus YMR058W, strain fet3, stronger effect = lower value 1.02 | S. cerevisiae deletion strains, locus YMR078C, strain ctf18, stronger effect = lower value 0.996 | S. cerevisiae deletion strains, locus YMR125W, strain sto1, stronger effect = lower value 1.02 | S. cerevisiae deletion strains, locus YMR129W, stronger effect = lower value 1.01 | S. cerevisiae deletion strains, locus YMR205C, strain PFK2, stronger effect = lower value 1.04 | S. cerevisiae deletion strains, locus YMR223W, strain ubp8, stronger effect = lower value 0.975 | S. cerevisiae deletion strains, locus YMR231W, strain pep5, stronger effect = lower value 1.02 | S. cerevisiae deletion strains, locus YMR307W, strain GAS1, stronger effect = lower value 0.995 | S. cerevisiae deletion strains, locus YNL067W, strain RPL9B, stronger effect = lower value 1.04 | S. cerevisiae deletion strains, locus YNL071W, strain lat1, stronger effect = lower value 1.01 | S. cerevisiae deletion strains, locus YNL128W, strain TEP1, stronger effect = lower value 0.998 | S. cerevisiae deletion strains, locus YNL175C, strain NOP13, stronger effect = lower value 1.02 | S. cerevisiae deletion strains, locus YNL183C, strain NPR1, stronger effect = lower value 0.924 | S. cerevisiae deletion strains, locus YNL197C, strain WHI3, stronger effect = lower value 1.01 | S. cerevisiae deletion strains, locus YNL209W, strain ssb2, stronger effect = lower value 1.01 | S. cerevisiae deletion strains, locus YNL224C, strain SQS1, stronger effect = lower value 1 | S. cerevisiae deletion strains, locus YNL233W, strain BNI4, stronger effect = lower value 1.02 | S. cerevisiae deletion strains, locus YNL248C, strain rpa49, stronger effect = lower value 1.01 | S. cerevisiae deletion strains, locus YNL250W, strain rad50, stronger effect = lower value 1.02 | S. cerevisiae deletion strains, locus YNL271C, strain bni1, stronger effect = lower value 1 | S. cerevisiae deletion strains, locus YNL298W, strain CLA4, stronger effect = lower value 1 | S. cerevisiae deletion strains, locus YNL307C, strain MCK1, stronger effect = lower value 0.99 | S. cerevisiae deletion strains, locus YNL322C, strain KRE1 (second series), stronger effect = lower value 1.02 | S. cerevisiae deletion strains, locus YNL322C, strain KRE1, stronger effect = lower value 1.01 | S. cerevisiae deletion strains, locus YNR049C, strain mso1, stronger effect = lower value 1.01 | S. cerevisiae deletion strains, locus YNR052C, strain pop2, stronger effect = lower value 1.01 | S. cerevisiae deletion strains, locus YOL006C, strain TOP1, stronger effect = lower value 1.08 | S. cerevisiae deletion strains, locus YOL012C, strain htz1 1.51 | S. cerevisiae deletion strains, locus YOL147C, strain pex11, stronger effect = lower value 1 | S. cerevisiae deletion strains, locus YOR001W, strain rrp6, stronger effect = lower value 1.04 | S. cerevisiae deletion strains, locus YOR061W, strain CKA2, stronger effect = lower value 1.02 | S. cerevisiae deletion strains, locus YOR069W, strain VPS5, stronger effect = lower value 1.01 | S. cerevisiae deletion strains, locus YOR070C, strain gyp1, stronger effect = lower value 1.01 | S. cerevisiae deletion strains, locus YOR080W, strain dia2, stronger effect = lower value 1.02 | S. cerevisiae deletion strains, locus YOR083W, strain WHI5 (second series), stronger effect = lower value 1.05 | S. cerevisiae deletion strains, locus YOR083W, strain WHI5, stronger effect = lower value 1 | S. cerevisiae deletion strains, locus YOR106W, strain vam3, stronger effect = lower value 1.02 | S. cerevisiae deletion strains, locus YOR136W, strain idh2, stronger effect = lower value 0.996 | S. cerevisiae deletion strains, locus YOR144C, strain elg1, stronger effect = lower value 0.99 | S. cerevisiae deletion strains, locus YOR184W, strain ser1, stronger effect = lower value 0.999 | S. cerevisiae deletion strains, locus YOR231W, strain MKK1, stronger effect = lower value 0.977 | S. cerevisiae deletion strains, locus YOR265W, strain rbl2, stronger effect = lower value 1.01 | S. cerevisiae deletion strains, locus YOR270C, strain vph1, stronger effect = lower value 1.04 | S. cerevisiae deletion strains, locus YOR290C, strain snf2, stronger effect = lower value 1 | S. cerevisiae deletion strains, locus YOR316C, strain cot1, stronger effect = lower value 0.999 | S. cerevisiae deletion strains, locus YPL051W, strain arl3, stronger effect = lower value 1.01 | S. cerevisiae deletion strains, locus YPL055C, strain LGE1, stronger effect = lower value 1.04 | S. cerevisiae deletion strains, locus YPL078C, strain atp4, stronger effect = lower value 1.01 | S. cerevisiae deletion strains, locus YPL106C, strain sse1, stronger effect = lower value 1.03 | S. cerevisiae deletion strains, locus YPL240C, strain hsp82, stronger effect = lower value 1.01 | S. cerevisiae deletion strains, locus YPL241C, strain CIN2, stronger effect = lower value 1.01 | S. cerevisiae deletion strains, locus YPL256C, strain CLN2, stronger effect = lower value 0.958 | S. cerevisiae deletion strains, locus YPR119W, strain clb2, stronger effect = lower value 0.993 | S. cerevisiae deletion strains, locus YPR141C, strain kar3, stronger effect = lower value 0.991 | S. cerevisiae deletion strains, locus YPR163C, strain tif3, stronger effect = lower value 1 | S. cerevisiae deletion strains, locus YPR167C, strain met16, stronger effect = lower value 0.997 | S. cerevisiae deletion strains, strain wtn01, stronger effect = lower value 1 | S. cerevisiae strains, strain wild type, stronger effect = lower value 1.02
